Experimental findings from PubChem BioAssay (NCATS) are described below.

Results filed as inconclusive are left out. Calls of active or inactive are those of the source. Calls follow the shape of the dose curve; as a rule, active = well fitted curve in the direction sought with a large enough effect; inconclusive = small, poorly fitted or top-dose-only effect, or another doubt; inactive = no such curve, though single readings can be large or run the other way.

The nature of this test: KB-8-5-11 P-gp reporter qHTS against the NCATS DSHEA and TCM libraries (AID 1919977). The following applies: KB-8-5-11 cells; series mostly up to 26.1 µM. The source says:
Assay Development and Screening Technology Laboratory (ADST)
National Center for Advancing Translational Sciences (NCATS), Rockville, MD
National Institute of Health (NIH), Bethesda, Maryland
Dietary Supplements and Natural Products have minor oversight of their safety and efficacy. We assembled a collection of Dietary Supplements and Natural Products (DSNP) as well as Traditional Chinese Medicinal (TCM) Plant extracts, which were screened against an in vitro panel of assays, including a liver cytochrome p450 enzyme panel, CAR/PXR signaling pathways, and P-gp transporter assays, to assess their activity. This pipeline facilitated the interrogation of Natural Product-Drug Interaction (NaPDI) through prominent metabolizing pathways. In addition, we compared the activity profiles of the DSNP/TCM substances with those of an approved drug collection. Many of the approved drugs have well-annotated mechanisms of action (MOA) while the MOAs for most of the DSNP and TCM samples remain unknown. Based on the premise that compounds with similar activity profiles tend to share similar targets or MOA, we clustered the library activity profiles to identify overlap with the NCATS Pharmaceutical Collection to predict the MOAs of the DSNP/TCM substances. Overall, we highlight four significant bioactivity profiles (measured by p-values) as examples of this prediction. To assess broad cytotoxicity, we employed screening against a HepG2 cell line. In addition, transporter-mediated drug interactions are utilized in the characterization of DDIs using a P-glycoprotein (P-gp) assays. To profile potential P-gp activity, a differential cell viability was measured against two cell lines: a parental KB-3-1 human cervical adenocarcinoma cell line and the drug-resistant subline KB-8-5-11 that overexpresses P-gp.
To this end, we profiled both collections for potential CAR and/or PXR activity, employing a previously published 1536-well qHTS assay.
[1] Lee TD, et al. A High-Throughput Screen of a Library of Therapeutics Identifies Cytotoxic Substrates of P-glycoprotein. Mol Pharmacol. Nov 2019;96(5):629-640. doi:10.1124/mol.119.115964
PROTOCOL TABLE (as described by Inglese J, Shamu CE and Guy RK. 2007)
SEQUENCE No. (e.g., 1, 2, 3, etc.); PARAMETER (e.g., Cells, Incubation, Reagent, etc.); VALUE; DESCRIPTION.
1; Cells; 5 uL; KB-8-5-11 cells, white solid-bottom tissue treated Greiner plate.
2; Incubation; 4 hrs; 37C, 95% humidity, 5% CO2.
3; Compounds and control; 23 nL; Kalypsis pin tool (Wako USA) equipped with a 1536-well pin head to transfer to the assay plates.
4; Incubation; 72 hrs; 37C, 95% humidity, 5% CO2.
5; Reagent; 2.5 uL; CellTiter-Glo.
6; Centrifuge; 1000 RPM; 15 seconds.
7; Incubation; 30 min; room temperature.
8; Read; Luminescence; ViewLux plate reader.
NOTES (numbers refer to Sequence numbers above)
1. P-gp-overexpressing subline KB-8-5-11 were maintained in DMEM (Thermofisher catalog #11965) with 10% FBS and 1% penicillin/streptomycin at 37C in 5% CO2. For KB-8-5-11 cells, colchicine was added to the medium at a concentration of 100 ng/ml (after initial cell attachment). For the screen, assay medium was identical to culture medium except for KB-8-5-11, where colchicine was excluded from the medium. Briefly, 5 uL of cells at 1 x 10^5 cells/mL (500 cells/well) were dispensed into a 1536-well white solid-bottom tissue treated plate (Greiner Bio-One) using a Multidrop Combi dispenser.
2. Plates were incubated at 37C, 95% humidity, 5% CO2 for ~4 hours to allow for cell attachment.
3. Compounds and intraplate control (Bortezomib; final concentration range 228 pM - 7.5 uM) were transferred (16 nL) via pintool (Wako Automation), for a final concentration of 15.6 nM - 30.0 uM (most substances).
4. Plates were incubated for ~72 hours at 37C, 95% humidity, 5% CO2.
5. Plates were then dispensed with 2.5 uL of CellTiter-Glo.
6. The assay plates were centrifuged for 15 seconds at 1,000 RPM's.
7. The plates were incubated for 30-minute at room temperature.
8. […]
A general note: In qHTS, concentration-response curves come from the screen itself.
With `NNC(=O)c1ccncc1`, the result was inactive.

With `O=C(O)CCCC[C@@H]1SC[C@@H]2NC(=O)N[C@@H]21`, the compound was classed as inactive.

As to `CC(C)=CCC[C@@](C)(O)[C@H]1CC=C(C)CC1`, the outcome was inactive.

As for `CCCCCCCCCCCCCCCCCC(=O)O`, the result was inactive.

As to `NC(=O)c1cnccn1`, the compound was called inactive.

As for `Nc1ccc(C(=O)O)cc1`, the outcome was inactive.

`C=CCc1ccc(O)c(OC)c1`: the outcome was inactive.

Consider `CC12CCC(CC1)C(C)(C)O2`, for which the call was inactive.

Turning to `CCCCCCCCCCCCCCCC(=O)O`, the outcome was inactive.

As for `O=C(O)c1cccnc1`, the call was inactive.

Consider `O=C(O)c1cc(O)c(O)c(O)c1`, for which the compound was classed as inactive.

`Cc1ccc(C(C)C)c(O)c1`: the result was inactive.

Consider `NC(=O)NC1NC(=O)NC1=O` (stereo not drawn), for which the compound was called inactive.
